Measured values taken from PubChem BioAssay (NCI).
The panel holds about 83,000 compounds, 20% with a hit somewhere; the sample as a whole holds those more often.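 Compound tested at a single concentration for 48 hours in 96-well plates; a percent growth value below 10 was scored as active.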 Unmarked numbers belong to inactive results. Calls of active or inactive are those of the source.

Columns and labels:
Assay in all cases: NCI-60 one-dose screen, 48 h (100 = growth as untreated, 0 = no growth, -100 = all killed)
Details in all cases: 10 µM unless noted
[1] = system: SK-MEL-2 melanoma
[2] = system: EKVX NSCLC
[3] = system: SN12C renal
[4] = system: UO-31 renal
[5] = system: TK-10 renal
[6] = system: ACHN renal
[7] = system: CAKI-1 renal
[8] = system: A498 renal
[9] = system: CCRF-CEM leukemia
[10] = system: MOLT-4 leukemia

Row | SMILES | growth [1] | growth [2] | growth [3] | growth [4] | growth [5] | growth [6] | growth [7] | growth [8] | growth [9] | growth [10]
1 | O=C1c2ccccc2C(=O)c2cc(Cn3c[n+](Cc4ccc5ccccc5c4)c4ccccc43)ccc21 | 51.2% | 73.9% | 47.8% | 72.8% | 67.8% | 92.4% | 40.5% | 77.8% | 22.1% | –
2 | Cc1cc(C(=O)Nc2cc(Nc3ncccc3-c3ncnc4nc[nH]c34)ccc2F)cc(C(C)(C)C#N)c1 | 8.76% (active) | 56% | 50.6% | 10.1% | 60.8% | 30.5% | 25.1% | -22.8% (active) | 42.4% | –
3 | COC(=O)c1c(C)nc(C)c2c1C(=O)C(Br)=C(NCCCCO)C2=O | 64.7% | 62.2% | 61.7% | 79.7% | 119% | 84.7% | 70.5% | 115% | 71.8% | –
4 | Oc1ccc(C2OCCO2)c2cccnc12 | 70.4% | 78.4% | 49.1% | 45% | 95.5% | 67.5% | 105% | 88.2% | 13.5% | 20.5%
5 | COc1ccc(-c2ccc(-c3ccc(C(=N)N)nc3)s2)cc1 | 88.3% | 38.8% | -78.9% (active) | -96.8% (active) | -65.8% (active) | -100% (active) | -92.3% (active) | 94.3% | -43.4% (active) | -53.7% (active)
6 | N#CC1=C(N)Oc2c(ccc3cccnc23)C1c1ccccc1 (centres undefined) | 43.2% | 51.8% | 49.5% | 43.6% | 73% | 45.8% | 39.9% | 9.1% (active) | 15.7% | 39.2%
7 | Nc1n[nH]c2cccc(C#Cc3cccc(C(=O)Nc4ccc(Cl)c(C(F)(F)F)c4)c3)c12 | 39.2% | 74.2% | 51.7% | 29.6% | 91.5% | 59.1% | 94.5% | 35.6% | 35.8% | –
8 | O=C(c1ccccc1)[C@@H](c1ccccc1)[C@]1(O)C(=O)Nc2ccccc21 | 96.9% | 105% | 82.3% | 76.1% | 112% | 90.1% | 84.6% | 100% | 100% | –
9 | O=[N+]([O-])c1ccc(Oc2cccc3c(Oc4ccc([N+](=O)[O-])cc4[N+](=O)[O-])cccc23)c([N+](=O)[O-])c1 | 90.4% | 77.7% | 74.8% | 72.8% | 119% | 93.4% | 89.2% | 108% | 95.7% | –
10 | COc1cc(/C=N/NC(=O)c2ccc3nc(-c4ccc(Cl)cc4)[nH]c3c2)cc(OC)c1OC | 83.6% | 95.8% | 68.5% | 88.3% | 77.4% | 67.4% | 76% | -1.95% (active) | 36.6% | –
11 | COc1ccc(C2CC(=O)Oc3c(OC)c4c(c(OC)c32)OCO4)cc1 (centres undefined) | 101% | 101% | 98% | 84.7% | 96.4% | 103% | 96.8% | 88.7% | 88.9% | –
12 | CCOC(=O)C#Cc1c(CC(=O)OCC)nnn1[C@H]1O[C@@H](CO)[C@@H]2OC(C)(C)O[C@@H]21 | 101% | 99.5% | 87.1% | 15.7% | 48.8% | -49.4% (active) | -88.4% (active) | 111% | 11.7% | –
13 | CCOC(=O)c1cc(C(=O)c2cc(OC)cc(OC)c2)n2ncccc12 | 19.3% | 49.7% | 44.8% | 47.8% | 63.9% | 53.2% | 34.1% | -3.04% (active) | 24% | 32.6%
14 | O=c1oc2ccccc2cc1-c1nn(-c2ccccc2)cc1/C=N/Nc1nc(-c2ccccc2)c(N=Nc2ccccc2)s1 | 64.9% | 82.3% | 103% | 73.4% | 95.1% | 92.9% | 62.8% | 70.2% | 69.7% | 53.5%
15 | C=C(CNCCO)[C@@H]1CC[C@]2(CO)CC[C@]3(C)[C@H](CC[C@@H]4[C@@]5(C)CCC(NCCO)C(C)(C)[C@@H]5CC[C@]43C)[C@@H]12 (some centres undefined) | 96.1% | 82.4% | 89.1% | 65.2% | 92.7% | 95.9% | 72.2% | 75.3% | 39.2% | –
16 | CCCCCCCC/C=C\CCCCCCCCOc1ccc(CC(=O)NCC[N+]2(C)CCCC2)cc1 | 103% | 86.1% | 42.5% | 93.3% | 38.5% | 84.1% | 50.9% | 86.4% | 29.5% | –
17 | COc1nc2ccccc2cc1/C=C1/C=C(c2ccccc2)NC1=O | 19% | 52.5% | 40.6% | 41.2% | 87.5% | 40.9% | 31.9% | 35.9% | 41.1% | –
18 | COc1cccc(/C=C2\CCc3ccccc3C2=O)c1 | 82.9% | 87.9% | 84.6% | 72.5% | 94.4% | 95.7% | 77.3% | 95.2% | 37.7% | –
19 | CCOC(=O)CC1CSC(N/N=C/c2ccc(O)cc2)=N1 (centres undefined) | 95.1% | 103% | 105% | 89.7% | 91.5% | 105% | 94.6% | 108% | 115% | –
20 | COc1cccc(/C=C/C(=O)/C=C(/C=C/c2cccc(OC)c2OC)OB(F)F)c1OC | 110% | 87.7% | 43% | 37.8% | 68% | 19.6% | 35.8% | 122% | 7.53% (active) | –
21 | Cc1c(C(=O)C(SC(=S)N2CCOCC2)SC(=S)N2CCOCC2)nnn1-c1ccc([N+](=O)[O-])cc1 | 106% | 113% | 96.4% | 74.7% | 100% | 98% | 94.9% | 128% | 67.9% | –
22 | C#CCOc1cccc(Nc2ncnc3c(NC(=O)CCl)cccc23)c1 | 36.5% | -19.8% (active) | 6.82% (active) | 35.4% | 63.7% | -72.4% (active) | 54.9% | 101% | -57.5% (active) | –
23 | O=C(c1ccc(F)cc1)C1CCN(CCn2c(=O)[nH]c3ccccc3c2=O)CC1 | 106% | 89.3% | 105% | 64.6% | 105% | 94.8% | 84.2% | 118% | 101% | –
24 | O=C(Nc1ncc(Cc2cc(C(F)(F)F)ccc2Cl)s1)C(=S)N1CCOCC1 | 104% | 83% | 96.2% | 69.5% | 88.5% | 99.4% | 67.1% | 90.3% | 92.3% | –
25 | Cc1c(Cl)cccc1NC(=O)c1sc2nc3c(cc2c1N)CCCC3 | 22.1% | 52.4% | 41.2% | 45.8% | 62.2% | 47.2% | 33.9% | -1.63% (active) | 20.4% | –
26 | Cc1c(-c2cnc3ccc(Cl)cc3c2C(=O)O)nnn1-c1ccc(Cl)cc1 | 100% | 121% | 89.5% | 79% | 101% | 94.6% | 95.8% | 118% | 94% | –
